Calls of active or inactive are those of the source.

Sequence of Torsin-1A-interacting protein 2 (Homo sapiens) (Q8NFQ8 whole entry, looked up): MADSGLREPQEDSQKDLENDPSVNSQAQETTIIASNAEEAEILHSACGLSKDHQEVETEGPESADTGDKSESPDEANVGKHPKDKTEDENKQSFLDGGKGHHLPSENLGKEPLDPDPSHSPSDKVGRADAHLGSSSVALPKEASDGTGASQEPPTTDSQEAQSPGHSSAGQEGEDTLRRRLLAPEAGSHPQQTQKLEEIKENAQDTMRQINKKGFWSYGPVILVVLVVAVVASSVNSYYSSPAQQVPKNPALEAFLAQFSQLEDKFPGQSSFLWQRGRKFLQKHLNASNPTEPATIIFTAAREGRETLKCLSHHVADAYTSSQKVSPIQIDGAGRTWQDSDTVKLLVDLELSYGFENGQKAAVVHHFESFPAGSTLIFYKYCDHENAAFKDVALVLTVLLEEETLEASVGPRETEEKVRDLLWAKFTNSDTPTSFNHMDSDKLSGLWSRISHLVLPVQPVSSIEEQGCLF

The first test has as its target Torsin-1A-interacting protein 2 (Homo sapiens) (UniProt Q8NFQ8). Briefly: LULL1 binders on small-molecule microarray, primary screen, cell lysate, human LULL1 lysate, 635/667 nm fluorescence (AID 1092).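 Note: probe is lysate of COS7 cells overexpressing human LULL1; score merges per-feature 667 nm fluorescence with signal-to-noise.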 As to conditions: hLULL1 lysate binding, 635 nm fluorescence, higher = more signal.
`CCC[C@@H]1C[C@@]1(CCC)[C@@H](NC(=O)OCc1ccccc1)c1ccc(-c2ccccc2)cc1` came in with a composite z-score of 0.543. For `CC[C@H]1C2=C3C(CC[C@H]4C(OCc5ccc(F)cc5C(F)(F)F)OC[C@](C)([C@@H]34)N(C(=O)OC(C)(C)C)C2)C(COC)C1COC` (some centres undefined), the composite z-score was 1.68. As for `CC(C)(C)OC(=O)CC[C@@]1(C(=O)NCc2ccccc2)N=C(c2ccc(OCCCO)cc2)O[C@@H]1c1ccccc1N=[N+]=[N-]`, the composite z-score turned out to be 3.25. For the compound `CCC(CC)C(O)C1C=CC2C(=O)N(c3ccccc3)C(=O)C2N1Nc1ccc(C(C)C)cc1` (centres undefined), the composite z-score amounted to 3.12. Same read-out and setting: for `C[C@H]1NC(=O)[C@@]23C(=O)N[C@@H](Cc4ccccc4)C2[C@H](C)[C@@]2(C)O[C@H]2C3/C=C/C/C=C\CNC(=O)[C@H](Cc2ccccc2)NC1=O` (some centres undefined) the value was 0.834; for `COCCOC(=O)N1C(=O)[C@@]2(c3cc(C#CC4=CCCCC4)ccc31)[C@H](C(N)=O)[C@H]1C(=O)O[C@H](c3ccccc3)[C@H](c3ccccc3)N1[C@@H]2c1ccccc1OCCO`, 2.75. The compound `CCOC(=O)C[C@H]1[C@H](OC(=O)c2cc3ccccc3oc2=O)[C@@H](NC(=O)c2ccc(-c3ccccc3)cc2)c2cc(OCCCO)ccc2N1C(=O)c1ccc2ccccc2n1` came in with a composite z-score of 1.92. On the same count and under the same terms, for `COC(=O)[C@@]1(Cc2ccc(F)cc2)[C@H]2c3cc(C(=O)N(C)C)n(Cc4cc(F)cc5c4OCOC5)c3C[C@H]2CN1C(=O)c1ccccc1` the value was 3.32; for `COC(=O)[C@@]1(Cc2ccccc2)[C@@H]2C(=CC(=O)[C@H]2CC(=O)C(=O)N(C)C)CN1C(=O)c1ccccc1`, 3.22. `CN1C(=O)C2C=CC(C(O)c3ccc(F)cc3)N(Nc3ccccc3)C2C1=O` (centres undefined): the composite z-score came out at 3.69. The same measure, in the same setting: under `CCCC[C@@H]1C[C@H]1[C@@H](NC(=O)c1ccccc1)c1ccc(C(F)(F)F)cc1` stands -0.962.

`COc1ccc([Si](C)(C)[C@H]2[C@H](CCn3cc([C@H](O)c4ccccc4)nn3)O[C@@]3(C(=O)N(Cc4ccc(N5C(=O)c6cccc7cccc5c67)cc4)c4ccccc43)[C@@H]2C)cc1` returned a composite z-score of 0.277.

As for `C[N+](C)(C)CCCC[C@@H]1NC(=O)[C@H]2C[C@@H](C(=O)NCCCCCCN)[C@@H](c3ccc(O)cc3)N2C1=O`, the composite z-score is 1.57. The same measure, in the same setting: under `O[C@@H](Cc1ccccc1)[C@@H](/C=C/C1CC1)N(CC#Cc1ccccc1)Cc1cccc(Cl)c1` stands -0.0561. Regarding `CCOC(=O)C[C@H]1[C@H](OC(=O)c2ccccc2-c2ccccc2)[C@@H](NC(=O)c2ccc(-c3ccccc3)cc2)c2cc(OCCCO)ccc2N1C(=O)c1ccc2ccccc2n1`, the composite z-score turned out to be 1.11. Same read-out and setting: under `CN(C)c1ccc(C(O)C2C=CC3C(=O)N(c4ccccc4)C(=O)C3N2Nc2ccc([N+](=O)[O-])cc2)cc1` (centres undefined) stands 2.98; under `COC(=O)[C@@]1(Cc2ccc(OC)cc2)[C@H]2c3cc(C(=O)N4CCCC4)n(Cc4c(-c5ccccc5)noc4C)c3C[C@H]2CN1C(=O)c1ccccc1`, 3.31; under `COc1ccc(-c2nc(-c3ccccc3)c3c(c2C)CO[Si]3(C(C)C)C(C)C)cn1`, 0.498.

As to `O=C1O[C@@H](c2ccccc2)[C@@H](c2ccccc2)N2[C@@H](c3ccc(O)cc3)[C@]3(C(=O)Nc4ccc(C#CC5=CCCCC5)cc43)[C@@H](C(=O)NC[C@H](O)c3ccccc3)[C@H]12`, the composite z-score came out at 2.55. `CO[C@H]1O[C@H](CO)[C@@H](OC(=O)Nc2ccccc2-c2ccccc2)[C@H](OC(=O)Nc2ccc3c(c2)OCO3)[C@H]1OC(=O)Nc1ccc2c(c1)OCO2` registered a composite z-score of 3.25. On the same count and under the same terms, under `COC(=O)[C@@]1(Cc2ccc(F)cc2)[C@H]2c3cc(C(=O)N4CCCC4)n(CCN4CNCC4=O)c3C[C@H]2CN1C(=O)c1ccccc1` stands 3.97; under `CN(C)CCCNC(=O)[C@@H]1c2ccccc2C(=O)N(Cc2ccccc2Cl)[C@H]1c1ccc(CO)cc1`, 2.25.

Test system in a further test: not listed separately
Nature of the test: E. coli growth modulation, two-sided OD650, primary screen, E. coli filamentation project, strain DRC41, 24 h (AID 1093).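 Note: MC1000 strain lacking acrAB efflux and sulA so SOS filamentation is blocked; test concentration not given here.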 As to conditions: OD650, 24 h, higher = more signal, called active from +8 up or from −8 down.
`COc1cc2c(cc1O)C(C)N(Cc1ccc([N+](=O)[O-])o1)CC2` (centres undefined): the z-score is -0.741 (inactive). Still for that read-out and setting: under `COCCOC(=O)N1C(=O)[C@@]2(c3cc(C#Cc4ccc(OC)cc4)ccc31)[C@H](c1ccc(O)cc1)N1[C@H](c3ccccc3)[C@H](c3ccccc3)OC(=O)[C@H]1[C@@H]2C(=O)N1CCCCCCC1` stands -0.0793 (inactive).

For `COc1ccc([Si](C)(C)[C@@H]2[C@@H](CC(=O)N(CCO)Cc3ccccc3)O[C@]3(C(=O)N(Cc4cccc(N5C(=O)c6cccc7cccc5c67)c4)c4ccccc43)[C@H]2C)cc1`, the z-score was 2.11 (inactive). In the case of `Cc1ccc(S[C@]2(C(=O)O)CC(=O)N(Cc3ccccc3Cl)[C@@H]2c2ccc(CO)cc2I)cc1`, the z-score was -0.852 (inactive).

Regarding `COC(=O)C1=CC(CCCO)=CC(C2CC2)N(C)C=C1C(=O)OC` (centres undefined), the z-score is -0.705 (inactive). On the same count and under the same terms, under `COCCOC(=O)N1C(=O)[C@@]2(c3cc(C#CCC(C(=O)OC)C(=O)OC)ccc31)[C@H](C(=O)N1CCc3cc(OC)c(OC)cc3C1)[C@H]1C(=O)O[C@H](c3ccccc3)[C@H](c3ccccc3)N1[C@@H]2c1ccc(OCCO)cc1` stands -0.402 (inactive). In the case of `COc1ccc([Si](C)(C)[C@H]2[C@H](CCO)O[C@@]3(C(=O)N(Cc4cccc(N5C(=O)COc6ccccc65)c4)c4ccccc43)[C@@H]2C)cc1`, the z-score was 1.98 (inactive). With `CN(C)CCCNC(=O)[C@@]1(C)c2ccccc2C(=O)N(Cc2ccccc2)[C@H]1c1ccc(CO)cc1`, the z-score was 1.16 (inactive). In the case of `COC(=O)c1c2oc(c1C(=O)OC)C(=O)N(Cc1ccccc1)Cc1cn(nn1)C[C@H](Cc1ccccc1)NC(=O)N[C@H](CO)CC2`, the z-score is 0.101 (inactive). For the compound `[N-]=[N+]=NCc1ccccc1[C@H]1OC(c2ccc(OCCCO)cc2)=N[C@@]1(CCS(=O)(=O)c1ccccc1)C(=O)N1CCCCC1`, the z-score was -0.334 (inactive). Take `O=C(CS)NCCCCCNC(=O)[C@@H]1C[C@@H]2C(=O)N3CCC[C@H]3C(=O)N2[C@@H]1c1cccc(OCCO)c1`: the z-score is -1.01 (inactive). Still for that read-out and setting: under `COCCOC(=O)N1C(=O)[C@@]2(c3cc(C#CCCO)ccc31)[C@H](C(=O)Nc1nc3ccccc3s1)[C@H]1C(=O)O[C@H](c3ccccc3)[C@H](c3ccccc3)N1[C@@H]2c1ccccc1OCCO` stands -0.0236 (inactive). The same measure, in the same setting: under `C[C@@H]1NC(=O)[C@@]23C(=O)N[C@@H](Cc4ccccc4)C2[C@H](C)[C@@]2(C)O[C@H]2C3/C=C/C/C=C\CNC(=O)[C@@H]2CCCN2C1=O` (some centres undefined) stands -0.874 (inactive); under `CCC[C@@H]1C[C@@]1(CCC)[C@@H](NC(=O)OCc1ccccc1)c1ccc(-c2ccccc2)cc1`, 0.0945 (inactive). On to `CC[C@H]1C2=C3C(CC[C@H]4C(OCc5ccc(F)cc5C(F)(F)F)OC[C@](C)([C@@H]34)N(C(=O)OC(C)(C)C)C2)C(COC)C1COC` (some centres undefined), for which the z-score was -0.773 (inactive). As for `CC(C)(C)OC(=O)CC[C@@]1(C(=O)NCc2ccccc2)N=C(c2ccc(OCCCO)cc2)O[C@@H]1c1ccccc1N=[N+]=[N-]`, the z-score was 0.516 (inactive). For `CCC(CC)C(O)C1C=CC2C(=O)N(c3ccccc3)C(=O)C2N1Nc1ccc(C(C)C)cc1` (centres undefined), the z-score was -0.63 (inactive).

Take `C[C@H]1NC(=O)[C@@]23C(=O)N[C@@H](Cc4ccccc4)C2[C@H](C)[C@@]2(C)O[C@H]2C3/C=C/C/C=C\CNC(=O)[C@H](Cc2ccccc2)NC1=O` (some centres undefined): the z-score is -0.225 (inactive). On the same count and under the same terms, for `COCCOC(=O)N1C(=O)[C@@]2(c3cc(C#CC4=CCCCC4)ccc31)[C@H](C(N)=O)[C@H]1C(=O)O[C@H](c3ccccc3)[C@H](c3ccccc3)N1[C@@H]2c1ccccc1OCCO` the value was -0.0839 (inactive); for `CCOC(=O)C[C@H]1[C@H](OC(=O)c2cc3ccccc3oc2=O)[C@@H](NC(=O)c2ccc(-c3ccccc3)cc2)c2cc(OCCCO)ccc2N1C(=O)c1ccc2ccccc2n1`, -0.0642 (inactive); for `COC(=O)[C@@]1(Cc2ccc(F)cc2)[C@H]2c3cc(C(=O)N(C)C)n(Cc4cc(F)cc5c4OCOC5)c3C[C@H]2CN1C(=O)c1ccccc1`, -0.375 (inactive). The same measure, in the same setting: for `COC(=O)[C@@]1(Cc2ccccc2)[C@@H]2C(=CC(=O)[C@H]2CC(=O)C(=O)N(C)C)CN1C(=O)c1ccccc1` the value was 0.844 (inactive); for `CN1C(=O)C2C=CC(C(O)c3ccc(F)cc3)N(Nc3ccccc3)C2C1=O` (centres undefined), -1.2 (inactive); for `CCCC[C@@H]1C[C@H]1[C@@H](NC(=O)c1ccccc1)c1ccc(C(F)(F)F)cc1`, -0.582 (inactive). Consider `COc1ccc([Si](C)(C)[C@H]2[C@H](CCn3cc([C@H](O)c4ccccc4)nn3)O[C@@]3(C(=O)N(Cc4ccc(N5C(=O)c6cccc7cccc5c67)cc4)c4ccccc43)[C@@H]2C)cc1`, for which the z-score is 0.021 (inactive). As to `C[N+](C)(C)CCCC[C@@H]1NC(=O)[C@H]2C[C@@H](C(=O)NCCCCCCN)[C@@H](c3ccc(O)cc3)N2C1=O`, the z-score is 0.766 (inactive). Still for that read-out and setting: for `O[C@@H](Cc1ccccc1)[C@@H](/C=C/C1CC1)N(CC#Cc1ccccc1)Cc1cccc(Cl)c1` the value was 1.37 (inactive). On the same count and under the same terms, under `CCOC(=O)C[C@H]1[C@H](OC(=O)c2ccccc2-c2ccccc2)[C@@H](NC(=O)c2ccc(-c3ccccc3)cc2)c2cc(OCCCO)ccc2N1C(=O)c1ccc2ccccc2n1` stands -0.75 (inactive). The same measure, in the same setting: under `CN(C)c1ccc(C(O)C2C=CC3C(=O)N(c4ccccc4)C(=O)C3N2Nc2ccc([N+](=O)[O-])cc2)cc1` (centres undefined) stands -0.564 (inactive); under `COC(=O)[C@@]1(Cc2ccc(OC)cc2)[C@H]2c3cc(C(=O)N4CCCC4)n(Cc4c(-c5ccccc5)noc4C)c3C[C@H]2CN1C(=O)c1ccccc1`, 0.19 (inactive). In the case of `COc1ccc(-c2nc(-c3ccccc3)c3c(c2C)CO[Si]3(C(C)C)C(C)C)cn1`, the z-score was -1.5 (inactive). Still for that read-out and setting: for `O=C1O[C@@H](c2ccccc2)[C@@H](c2ccccc2)N2[C@@H](c3ccc(O)cc3)[C@]3(C(=O)Nc4ccc(C#CC5=CCCCC5)cc43)[C@@H](C(=O)NC[C@H](O)c3ccccc3)[C@H]12` the value was 1.24 (inactive).
